CtBP-E1A inh: blocks the CtBP interaction with E1A. AID 651724. 340,000 compounds, 0.49% hits. AlphaScreen GST-E1A/His-CtBP binding, 1536-well; hits give low values. activity change, % (no concentration beside the values); in the data active = activity change below about -65%; inconclusive = mostly about -30% to -63%; note: % is set by controls: 0 for no effect and ±100 for the full control effect
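Protein mix (5X: 125 nM each GST-E1A, His-CtBP) was incubated with pinned compound 2 h at 37 deg C in dark, in 50 mM Tris pH 8.0 buffer with 300 mM NaCl. Glutathione donor and nickel acceptor beads followed; AlphaScreen signal read after 1 h.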
BAZ2B block: blocks human BAZ2B; AlphaScreen BAZ2B-H3K14Ac peptide displacement; AID 504333; 360,000 compounds, 4.4% hits; Potency, µM (top dose mostly 114 µM), without a hit: at the top dose activity change, negative = inhibition, usual class: inhibitors; note: potency is the fitted concentration of half-maximal effect; % is set by controls: 0 for no effect and ±100 for the full control effect; nearly all actives have a fitted effect of over 60% in size
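Protein-peptide AlphaScreen: BAZ2B 50 nM, b-H3K14Ac 50 nM, 1x PBS pH 7.4 + 0.01% Tween-20. Preincubation 30 min RT; cpd 30 min RT (top 110 uM); beads 20 min RT, light-protected.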
JMJD2A Tudor: inhibitors of human JMJD2A Tudor domain. AlphaScreen JMJD2A-Tudor / H3K4me3 peptide binding. Potency, µM (doses to about 114 µM), without a hit: at the top dose activity change, negative = inhibition, most hits filed as inhibitors. 390,000 compounds, 4.4% hits; note: potency is the fitted concentration of half-maximal effect; % is set by controls: 0 for no effect and ±100 for the full control effect; nearly all actives have a fitted effect of over 50% in size
Target sequence (O75164 whole entry, looked up, the tested form may be a part): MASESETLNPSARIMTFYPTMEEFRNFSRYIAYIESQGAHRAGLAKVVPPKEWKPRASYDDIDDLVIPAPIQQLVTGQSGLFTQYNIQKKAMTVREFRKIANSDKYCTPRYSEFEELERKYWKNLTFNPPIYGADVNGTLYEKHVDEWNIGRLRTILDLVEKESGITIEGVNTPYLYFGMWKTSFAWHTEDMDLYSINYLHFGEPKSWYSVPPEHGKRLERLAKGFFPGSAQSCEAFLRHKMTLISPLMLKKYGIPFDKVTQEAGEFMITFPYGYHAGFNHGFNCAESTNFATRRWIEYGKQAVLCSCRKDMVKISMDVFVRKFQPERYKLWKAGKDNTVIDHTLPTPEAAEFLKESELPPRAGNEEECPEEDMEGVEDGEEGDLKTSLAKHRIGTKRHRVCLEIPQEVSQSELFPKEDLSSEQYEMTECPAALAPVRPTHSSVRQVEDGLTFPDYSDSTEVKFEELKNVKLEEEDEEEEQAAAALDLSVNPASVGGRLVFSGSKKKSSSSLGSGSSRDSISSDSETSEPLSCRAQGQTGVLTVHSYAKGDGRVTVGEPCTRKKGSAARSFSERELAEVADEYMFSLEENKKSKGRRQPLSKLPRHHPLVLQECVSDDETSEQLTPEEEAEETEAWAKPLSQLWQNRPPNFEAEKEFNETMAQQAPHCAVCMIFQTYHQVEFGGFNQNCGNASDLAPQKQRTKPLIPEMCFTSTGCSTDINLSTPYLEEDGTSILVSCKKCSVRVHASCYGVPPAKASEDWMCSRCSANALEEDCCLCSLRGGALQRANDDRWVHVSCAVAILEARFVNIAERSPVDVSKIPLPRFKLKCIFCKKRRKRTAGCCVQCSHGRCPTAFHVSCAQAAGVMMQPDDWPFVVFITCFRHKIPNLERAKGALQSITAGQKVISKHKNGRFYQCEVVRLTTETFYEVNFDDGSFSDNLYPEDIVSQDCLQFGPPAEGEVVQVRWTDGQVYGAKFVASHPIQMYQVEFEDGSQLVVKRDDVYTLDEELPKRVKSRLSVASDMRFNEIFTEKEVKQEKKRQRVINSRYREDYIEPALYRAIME
G9a block: blocks human histone lysine methyltransferase G9a; AID 504332; Potency, µM (highest dose often 102 µM), without a hit: at the top dose activity, negative = inhibition, most hits filed as inhibitors; 350,000 compounds, 8.8% hits; G9a H3K9 monomethylation, AlphaScreen, 2 h; note: potency is the fitted concentration of half-maximal effect; % is set by controls: 0 for no effect and ±100 for the full control effect; nearly all actives have a fitted effect of over 75% in size
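Compounds were preincubated with 20 nM G9a for 15 min, after which biotinylated H3K9 peptide (500 nM) and SAM (20 uM) started a 2 h room-temperature reaction. Monomethylated product was quantified by antibody-based AlphaScreen chemiluminescence.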
HP1b binding inh: HP1-beta chromodomain-methylated histone interaction inhibition; 390,000 compounds, 0.56% hits; AlphaScreen HP1-beta / biotin-H3K9me3 peptide binding; Potency, µM (doses to about 114 µM), for the others: top-dose activity change, negative = inhibition, actives largely listed as inhibitors; P83916; note: potency is the fitted concentration of half-maximal effect; nearly all actives have a fitted effect of over 70% in size
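Compound inhibition of the preformed complex between 50 nM HP1-beta and 50 nM biotinylated H3K9me3 peptide was read by AlphaScreen. Buffer was PBS pH 7.4 with 0.01% Tween-20. Incubations ran 30 min at room temperature, with 10 ug/mL donor/acceptor beads.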
Six1-Eya2 inh: Six1/Eya2 interaction inhibition. Q15475+O00167. AlphaScreen GST-Six1/His-Eya2 binding, biochemical; hits give low values. activity change, % (test concentration not listed). 360,000 compounds, 0.56% hits; in the data active = activity change below about -65%; inconclusive = mostly about -30% to -63%; note: % is set by controls: 0 for no effect and ±100 for the full control effect
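Compounds are tested against tagged Six1 and Eya2 proteins bridged by glutathione donor and nickel acceptor beads; after a one-hour incubation at 37 °C without light, AlphaScreen emission is recorded.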
Starred values were filed as active, the others as inactive; ? = inconclusive; . = no result given; [ ] = another dose, or the depositor's remark. Only some compounds are listed: those with a hit (about 10% of all), similar ones and a draw of the others. Unless noted, calls come from the whole dose curve; as a rule, active = well fitted inhibition curve with a large enough effect; inconclusive = small, poorly fitted or top-dose-only effect; inactive = no such curve, though single readings can be large or run the other way.

SMILES	CtBP-E1A inh	BAZ2B block	JMJD2A Tudor	G9a block	HP1b binding inh	Six1-Eya2 inh
CCOc1ccc(C(=O)NCCN2CCCCC2)c(OCC)c1	8	-8%	-14%	.	16%	11
COc1ccc(NC(=S)NCc2ccc3c(c2)cc(C)n3C)cc1	-6	45µM*	50µM*	40µM*	?	?
COc1cc(C2C(C(=O)c3ccc(C)o3)=C(O)C(=O)N2c2cc(C)on2)cc(OC)c1OC (centres undefined)	.	6%	-2%	0%[59 µM]	30%	6
COc1cc(CN2C[C@@H](CO)O[C@@H](n3cnc4c(N5CCCC5)ncnc43)C2)cc(OC)c1OC	-4	.	.	.	.	-1
CCN(CC)S(=O)(=O)c1ccc2c(c1)N(CC(=O)Nc1cccc(C#N)c1)C(=O)CO2	.	-19%	-10%	-10%[59 µM]	25%	.
COc1cc(C(c2c(C)[nH][nH]c2=O)c2c(C)[nH][nH]c2=O)cc([N+](=O)[O-])c1O	-5	?	45µM*	?	?	2
Cc1cc(OC(=O)c2ccc(Cl)cc2Cl)c([N+](=O)[O-])c(=O)[nH]1	1	-28%	-26%	79µM*	61%	2
CCOc1nc(SC(C(C)=O)C(=O)Nc2ccccc2)nc(N(C)C)n1 (centres undefined)	4	-25%	79µM*	13µM*	39%	1
CCOc1ccccc1NC(=O)CN1C(=O)COc2ccc(C)cc21	-3	3%	-7%	48%	27%	-7
CCCCNC(=O)C(CC)n1c(SCc2cccc(F)c2)nc2ccncc21 (centres undefined)	.	.	1%[57.1 µM]	.	18%[57 µM]	.
COc1ccc(C(NC(=O)CN2C(=O)NC3(CCc4ccccc43)C2=O)c2ccccc2)cc1 (centres undefined)	.	-27%	-11%	-13%[12.7 µM]	52%	10
Cc1ccc(C2NC(=O)c3c(sc(C)c3C)N2)c(O)c1 (centres undefined)	-18	6%	-17%	32µM*	19%	-17
NC(=O)C1CCN(Cc2nc3cc(C(F)(F)F)ccc3c(=O)[nH]2)CC1	.	-24%	-10%	14µM*	26%	-1
CN(C)CCNC(=O)c1ccc(-n2c(-c3ccccc3)cc3c2CCCC3)cc1	.	?	-30%	-28%[59 µM]	12%	.
CN(CC(=O)Nc1c(Cl)cccc1Cl)C(=O)CCC(=O)c1ccccc1	3	2%	-1%	50µM*	35%	0
Cc1c(C(=O)O)cccc1-c1ccc(/C=C2/NC(=O)N(c3ccccc3)C2=O)o1	.	-15%	-5%	?	28%	9
Cc1ccc(S(=O)(=O)N2CCC(=O)N([C@H](COCc3ccc(Cl)cc3)C(C)C)CC2)cc1	4	.	.	.	.	10
COc1ccc2oc(C)c(C(=O)NN)c2c1	-4	-11%	-23%	10µM*	24%	0
COc1cc(/C=C(\C#N)c2nc3ccccc3[nH]2)cc(OC)c1O	?	40µM*	?	10µM*	-36%	?
COc1ccc(OC)c(C2=NS(=O)(=O)N(C)C(C(=O)NCc3cccs3)=C2)c1	-11	-30%	22µM*	-2%	-7%	-3
Cc1cccc(NC(=O)CSc2nc(=O)n3ccccc3n2)c1C	-4	9%	-11%	9%	4%	0
Cc1ccc(NS(=O)(=O)c2cc(NC(=O)c3ccc4c(c3)NC(=O)CS4)ccc2C)c(C)c1	-17	-24%	?	7.9µM*	?	-13

Compound activity: PubChem BioAssay, National Center for Advancing Translational Sciences (NCATS)
